From PubChem BioAssay (NCATS) come the findings set out here.

Assay [1] deals with Rap guanine nucleotide exchange factor 4 (Homo sapiens) (UniProt Q8WZA2). The experiment in a line: Confirmatory qHTS for agonist of cAMP-regulated guanine nucleotide exchange factor 4 (EPAC2) (AID 1645884).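 Also: nucleotide exchange releases bodipy-GDP from Rap1 and this lowers its fluorescence; nearly all actives have a fitted effect of over 65% in size.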 Also: potency is read from the fitted curve at half-maximal effect. As to activation: % is scaled to controls: 0 for no effect and ±100 for the full control effect.
Sequence of Rap guanine nucleotide exchange factor 4 (Homo sapiens) (Q8WZA2 whole entry, looked up): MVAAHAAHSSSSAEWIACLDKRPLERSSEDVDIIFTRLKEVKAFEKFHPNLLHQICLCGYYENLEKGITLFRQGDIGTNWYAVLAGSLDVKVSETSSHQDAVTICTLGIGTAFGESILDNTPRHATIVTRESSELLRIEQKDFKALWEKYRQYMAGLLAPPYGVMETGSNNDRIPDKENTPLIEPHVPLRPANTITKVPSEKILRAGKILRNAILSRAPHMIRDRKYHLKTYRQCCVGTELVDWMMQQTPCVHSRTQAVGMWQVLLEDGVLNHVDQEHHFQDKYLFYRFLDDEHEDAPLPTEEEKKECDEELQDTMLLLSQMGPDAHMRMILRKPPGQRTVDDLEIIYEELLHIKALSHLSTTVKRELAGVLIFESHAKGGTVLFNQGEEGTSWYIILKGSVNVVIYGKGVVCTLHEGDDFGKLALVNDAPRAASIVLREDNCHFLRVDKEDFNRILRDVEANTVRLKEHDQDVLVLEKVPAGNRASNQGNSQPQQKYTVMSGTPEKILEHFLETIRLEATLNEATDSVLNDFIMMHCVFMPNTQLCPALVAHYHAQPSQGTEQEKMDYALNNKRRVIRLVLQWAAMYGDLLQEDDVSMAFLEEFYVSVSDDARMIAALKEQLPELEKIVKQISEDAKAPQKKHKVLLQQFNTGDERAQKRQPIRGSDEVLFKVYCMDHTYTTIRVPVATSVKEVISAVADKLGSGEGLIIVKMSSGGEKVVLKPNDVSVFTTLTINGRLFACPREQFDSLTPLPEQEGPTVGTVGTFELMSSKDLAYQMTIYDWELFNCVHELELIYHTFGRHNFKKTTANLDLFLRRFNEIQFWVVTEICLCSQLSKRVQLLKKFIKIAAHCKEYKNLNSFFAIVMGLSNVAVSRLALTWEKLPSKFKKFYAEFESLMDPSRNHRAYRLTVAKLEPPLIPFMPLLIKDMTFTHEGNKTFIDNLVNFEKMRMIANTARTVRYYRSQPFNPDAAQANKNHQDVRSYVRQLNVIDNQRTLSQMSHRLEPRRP
Assay [2] has the same target. The experiment in a line: Confirmatory qHTS for antagonist of cAMP-regulated guanine nucleotide exchange factor 4 (EPAC2) (AID 1645885). Also: nearly all actives have a fitted effect of over 25% in size. As to activity change, negative = inhibition: % is scaled to controls: 0 for no effect and ±100 for the full control effect.
The target in assay [3] is Rap guanine nucleotide exchange factor 3 (Homo sapiens) (UniProt O95398). The assay can be described thus: Counterscreen qHTS for antagonist of cAMP-regulated guanine nucleotide exchange factor 3 (EPAC1) (AID 1645888). Also: % of control where 0% means no effect. The essentials: (§1)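 Measured: fluorescence of BODIPY-GDP bound to Rap1B, which falls as exchange proceeds. Conditions include 50 uM competing GDP, 5 and 30 min reads, and a later cAMP challenge for antagonist detection.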
Sequence of Rap guanine nucleotide exchange factor 3 (Homo sapiens) (O95398 whole entry, looked up): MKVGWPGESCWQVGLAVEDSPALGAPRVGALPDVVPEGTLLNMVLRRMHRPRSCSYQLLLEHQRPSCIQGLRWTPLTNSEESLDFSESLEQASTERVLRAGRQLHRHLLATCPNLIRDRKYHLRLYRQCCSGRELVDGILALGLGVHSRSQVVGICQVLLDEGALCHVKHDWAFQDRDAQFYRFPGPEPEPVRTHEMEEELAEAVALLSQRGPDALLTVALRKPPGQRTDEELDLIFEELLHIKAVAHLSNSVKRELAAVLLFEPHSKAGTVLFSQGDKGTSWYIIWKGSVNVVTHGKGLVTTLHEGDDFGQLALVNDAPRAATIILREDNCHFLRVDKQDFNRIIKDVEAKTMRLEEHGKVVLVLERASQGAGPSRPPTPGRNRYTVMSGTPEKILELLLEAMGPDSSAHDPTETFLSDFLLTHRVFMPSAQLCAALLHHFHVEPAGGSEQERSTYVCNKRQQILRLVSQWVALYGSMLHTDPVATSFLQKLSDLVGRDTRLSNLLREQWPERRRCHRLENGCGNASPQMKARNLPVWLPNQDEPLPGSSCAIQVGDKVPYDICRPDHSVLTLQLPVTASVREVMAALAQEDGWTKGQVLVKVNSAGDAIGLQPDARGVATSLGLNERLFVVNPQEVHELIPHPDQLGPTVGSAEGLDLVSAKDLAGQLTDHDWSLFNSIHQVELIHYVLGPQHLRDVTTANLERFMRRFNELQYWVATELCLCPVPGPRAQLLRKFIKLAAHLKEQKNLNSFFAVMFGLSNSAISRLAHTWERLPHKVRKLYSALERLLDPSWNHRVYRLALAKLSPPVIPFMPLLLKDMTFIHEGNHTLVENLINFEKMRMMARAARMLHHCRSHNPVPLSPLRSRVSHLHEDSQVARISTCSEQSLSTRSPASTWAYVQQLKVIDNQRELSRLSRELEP

For assay [4] the target is unchanged. The experiment in a line: Counterscreen qHTS for agonist of cAMP-regulated guanine nucleotide exchange factor 3 (EPAC1) (AID 1645889). Also: % of control where 0% means no effect; nearly all actives have a fitted effect of over 40% in size. The gist of the method:
as §1

Assay [5] concerns the target Tyrosyl-DNA phosphodiesterase 1 (Homo sapiens) (UniProt Q9NUW8). The experiment in a line: Confirmation Assay for Inhibitors of Tyrosyl-DNA Phosphodiesterase (TDP1) (AID 489007). Also: potency is read from the fitted curve at half-maximal effect; nearly all actives have a fitted effect of over 40% in size. As to conditions: recombinant human TDP1 enzymatic activity, dose-response. The essentials: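 AlphaScreen read-out: streptavidin donor and anti-FITC acceptor beads (10 ug/ml) bind intact substrate, so Tdp1 removal of tyrosine-FITC lowers signal. Enzyme 1 nM, substrate 15 nM, 5 min reaction at room temperature after 15 min compound preincubation.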

Results filed as inconclusive are left out. Unmarked numbers belong to inactive results. Active and inactive are the calls of the source. Calls follow the shape of the dose curve; as a rule, active = well fitted curve in the direction sought with a large enough effect; inconclusive = small, poorly fitted or top-dose-only effect, or another doubt; inactive = no such curve, though single readings can be large; an effect the other way counts as inactive or inconclusive.

Sequence of Tyrosyl-DNA phosphodiesterase 1 (Homo sapiens) (Q9NUW8 whole entry, looked up): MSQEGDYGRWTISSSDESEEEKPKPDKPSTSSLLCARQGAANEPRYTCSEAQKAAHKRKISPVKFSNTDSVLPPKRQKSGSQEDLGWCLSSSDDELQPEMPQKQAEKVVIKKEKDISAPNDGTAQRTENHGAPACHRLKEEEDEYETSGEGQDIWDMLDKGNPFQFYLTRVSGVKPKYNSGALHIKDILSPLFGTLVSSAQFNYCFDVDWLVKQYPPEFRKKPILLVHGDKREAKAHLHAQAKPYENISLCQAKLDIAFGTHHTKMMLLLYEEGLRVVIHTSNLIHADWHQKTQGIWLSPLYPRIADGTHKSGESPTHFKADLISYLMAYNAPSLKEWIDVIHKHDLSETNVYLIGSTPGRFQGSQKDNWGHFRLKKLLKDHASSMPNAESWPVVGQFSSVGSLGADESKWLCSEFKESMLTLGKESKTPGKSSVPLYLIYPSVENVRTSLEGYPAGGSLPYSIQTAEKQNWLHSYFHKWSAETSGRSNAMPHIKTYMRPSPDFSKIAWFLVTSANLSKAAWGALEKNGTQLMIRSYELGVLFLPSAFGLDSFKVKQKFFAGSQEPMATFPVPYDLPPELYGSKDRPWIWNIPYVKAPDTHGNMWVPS

With `CC(/C=C1\SC(=S)N(c2ccc(C(=O)O)cc2)C1=O)=C\c1ccccc1`, the activation in assay [1] is 7.79% [at 17.1 µM, percent relative to cAMP agonist control]; in assay [4], 18.6% [at 30.8 µM]. The Potency entry in assay [2] was “inactive”. In assay [3], the activity change, negative = inhibition is 1.04% [at 30.8 µM].

As to `CCOC(=O)[C@H]1[C@H]2COc3ccc(C)cc3[C@@H]2N2C(=O)c3ccc(C)cc3NC(=O)[C@@]12C`, the Potency in assay [1] was 112 µM (active). Moreover, the Potency entry in assay [3] is “inactive”.

Regarding `O=C(O)CC/C(=C\c1cccc(NC(=O)c2ccccc2Cl)c1)c1nc2ccccc2s1`, the Potency entry in assay [1], in assay [2], in assay [3] and in assay [4] was “inactive” in each case.

Consider `O=C(O)COc1ccccc1/C=N/Nc1ccc(S(=O)(=O)Nc2ccc(Cl)cc2)cc1[N+](=O)[O-]`, for which the activation in assay [1] was 1.99% [at 17.1 µM, percent relative to cAMP agonist control]; in assay [4], 17.2% [at 30.8 µM]. The Potency result in assay [2] is “inactive”. In assay [3], the activity change, negative = inhibition is -8.36% [at 30.8 µM].

For `Cc1ccc(NS(=O)(=O)c2cccc3cccnc23)c(Cl)c1`, the Potency entry in assay [1], in assay [2], in assay [3] and in assay [4] was “inactive” in each case.

Take `O=C(O)c1ccc(Nc2nc(-c3cc4ccccc4oc3=O)cs2)cc1O`: the Potency in assay [5] is 63.1 µM (active). In addition, the Potency result in assay [1], in assay [2] and in assay [3] was “inactive” each time.

With `N=C1/C(=C\c2ccc(-c3cccc(C(=O)O)c3)o2)C(=O)N=C2SC=C(c3ccccc3)N12`, in assay [1], the Potency is 100 µM (active). Further, the Potency result in assay [3] and in assay [4] was “inactive” each time.
